Laboratory results taken from ChEMBL document CHEMBL1961873, “Compounds: GSK PKIS; Assays: Nanosyn kinase panel” (2012).

What was measured:
[1] = target: T1, Serine/threonine-protein kinase Nek9 (Homo sapiens) (UniProt Q8TD19); details: at 1 µM;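 note: each value is a mean percent inhibition of NEK9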
T1 sequence (whole entry): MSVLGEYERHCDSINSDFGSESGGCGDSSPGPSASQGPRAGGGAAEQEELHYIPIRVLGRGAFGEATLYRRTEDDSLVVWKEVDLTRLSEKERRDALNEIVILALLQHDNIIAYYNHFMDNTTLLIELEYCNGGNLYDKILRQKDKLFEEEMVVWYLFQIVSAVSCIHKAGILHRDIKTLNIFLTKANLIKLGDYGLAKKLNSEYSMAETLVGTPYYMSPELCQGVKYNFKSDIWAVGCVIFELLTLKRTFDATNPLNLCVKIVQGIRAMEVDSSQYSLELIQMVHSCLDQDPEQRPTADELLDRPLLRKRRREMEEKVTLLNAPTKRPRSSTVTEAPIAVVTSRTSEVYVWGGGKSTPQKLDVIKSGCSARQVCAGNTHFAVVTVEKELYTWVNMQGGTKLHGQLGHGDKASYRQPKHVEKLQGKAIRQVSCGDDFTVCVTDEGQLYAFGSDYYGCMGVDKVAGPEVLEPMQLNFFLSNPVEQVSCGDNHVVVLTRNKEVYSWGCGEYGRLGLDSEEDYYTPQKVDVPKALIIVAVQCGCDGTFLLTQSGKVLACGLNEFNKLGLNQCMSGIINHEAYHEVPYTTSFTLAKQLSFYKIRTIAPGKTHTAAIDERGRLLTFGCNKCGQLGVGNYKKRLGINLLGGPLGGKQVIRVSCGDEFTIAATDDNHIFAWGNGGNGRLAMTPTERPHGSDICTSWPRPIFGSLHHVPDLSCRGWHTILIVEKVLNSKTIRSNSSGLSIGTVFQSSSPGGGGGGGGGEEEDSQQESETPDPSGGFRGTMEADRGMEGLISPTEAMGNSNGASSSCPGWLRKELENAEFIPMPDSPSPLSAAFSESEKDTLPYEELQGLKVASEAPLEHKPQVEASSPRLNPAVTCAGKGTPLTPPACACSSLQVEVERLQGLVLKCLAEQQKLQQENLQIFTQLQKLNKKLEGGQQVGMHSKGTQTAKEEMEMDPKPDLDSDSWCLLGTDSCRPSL

[2] = target: Serine/threonine-protein kinase PLK1 (Homo sapiens) (UniProt P53350); details: at 0.1 µM
Serine/threonine-protein kinase PLK1 (Homo sapiens), sequence (P53350 whole entry): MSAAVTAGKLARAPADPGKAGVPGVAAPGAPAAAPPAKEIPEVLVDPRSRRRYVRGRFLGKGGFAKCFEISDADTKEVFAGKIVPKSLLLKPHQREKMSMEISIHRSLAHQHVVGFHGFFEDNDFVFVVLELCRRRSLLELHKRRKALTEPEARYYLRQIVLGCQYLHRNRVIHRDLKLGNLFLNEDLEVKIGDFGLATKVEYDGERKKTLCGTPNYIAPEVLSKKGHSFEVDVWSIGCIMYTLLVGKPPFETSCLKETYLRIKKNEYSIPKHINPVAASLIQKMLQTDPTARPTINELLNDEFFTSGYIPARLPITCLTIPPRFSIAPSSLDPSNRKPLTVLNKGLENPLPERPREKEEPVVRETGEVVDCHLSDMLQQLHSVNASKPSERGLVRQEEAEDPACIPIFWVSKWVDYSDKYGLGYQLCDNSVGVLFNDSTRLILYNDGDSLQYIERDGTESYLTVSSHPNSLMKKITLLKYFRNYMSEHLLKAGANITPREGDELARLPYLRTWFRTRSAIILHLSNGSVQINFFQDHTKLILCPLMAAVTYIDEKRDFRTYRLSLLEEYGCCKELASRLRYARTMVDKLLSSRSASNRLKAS

[3] = target: Serine/threonine-protein kinase PLK1 (Homo sapiens) (UniProt P53350); details: at 1 µM
[4] = target: T2, Dual specificity protein kinase TTK (Homo sapiens) (UniProt P33981); details: at 0.1 µM
T2 sequence (whole entry): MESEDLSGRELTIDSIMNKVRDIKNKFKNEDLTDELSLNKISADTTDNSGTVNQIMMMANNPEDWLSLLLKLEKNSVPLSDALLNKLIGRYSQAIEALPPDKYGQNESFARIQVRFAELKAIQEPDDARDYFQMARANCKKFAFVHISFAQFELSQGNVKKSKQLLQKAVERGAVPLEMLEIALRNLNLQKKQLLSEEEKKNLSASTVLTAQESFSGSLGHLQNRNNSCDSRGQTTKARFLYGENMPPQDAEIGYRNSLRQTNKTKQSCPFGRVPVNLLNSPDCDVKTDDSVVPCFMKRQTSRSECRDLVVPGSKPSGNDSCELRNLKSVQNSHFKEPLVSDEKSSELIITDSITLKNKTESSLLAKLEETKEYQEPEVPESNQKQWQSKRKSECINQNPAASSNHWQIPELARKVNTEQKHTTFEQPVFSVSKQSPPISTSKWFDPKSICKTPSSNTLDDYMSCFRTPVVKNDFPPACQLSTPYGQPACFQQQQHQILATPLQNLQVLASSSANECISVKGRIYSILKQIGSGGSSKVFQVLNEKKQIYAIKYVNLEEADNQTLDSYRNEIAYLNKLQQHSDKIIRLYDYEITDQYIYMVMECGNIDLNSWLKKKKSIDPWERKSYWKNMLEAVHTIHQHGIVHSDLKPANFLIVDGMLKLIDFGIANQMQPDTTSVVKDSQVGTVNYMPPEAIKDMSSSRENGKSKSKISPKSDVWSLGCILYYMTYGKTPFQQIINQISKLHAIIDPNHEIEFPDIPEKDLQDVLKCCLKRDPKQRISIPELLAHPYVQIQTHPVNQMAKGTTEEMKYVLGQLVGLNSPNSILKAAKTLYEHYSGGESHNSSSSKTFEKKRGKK

[5] = test system: T3, Receptor-type tyrosine-protein kinase FLT3 (Homo sapiens), P36888 [D835Y]; details: at 1 µM
T3 sequence (whole entry): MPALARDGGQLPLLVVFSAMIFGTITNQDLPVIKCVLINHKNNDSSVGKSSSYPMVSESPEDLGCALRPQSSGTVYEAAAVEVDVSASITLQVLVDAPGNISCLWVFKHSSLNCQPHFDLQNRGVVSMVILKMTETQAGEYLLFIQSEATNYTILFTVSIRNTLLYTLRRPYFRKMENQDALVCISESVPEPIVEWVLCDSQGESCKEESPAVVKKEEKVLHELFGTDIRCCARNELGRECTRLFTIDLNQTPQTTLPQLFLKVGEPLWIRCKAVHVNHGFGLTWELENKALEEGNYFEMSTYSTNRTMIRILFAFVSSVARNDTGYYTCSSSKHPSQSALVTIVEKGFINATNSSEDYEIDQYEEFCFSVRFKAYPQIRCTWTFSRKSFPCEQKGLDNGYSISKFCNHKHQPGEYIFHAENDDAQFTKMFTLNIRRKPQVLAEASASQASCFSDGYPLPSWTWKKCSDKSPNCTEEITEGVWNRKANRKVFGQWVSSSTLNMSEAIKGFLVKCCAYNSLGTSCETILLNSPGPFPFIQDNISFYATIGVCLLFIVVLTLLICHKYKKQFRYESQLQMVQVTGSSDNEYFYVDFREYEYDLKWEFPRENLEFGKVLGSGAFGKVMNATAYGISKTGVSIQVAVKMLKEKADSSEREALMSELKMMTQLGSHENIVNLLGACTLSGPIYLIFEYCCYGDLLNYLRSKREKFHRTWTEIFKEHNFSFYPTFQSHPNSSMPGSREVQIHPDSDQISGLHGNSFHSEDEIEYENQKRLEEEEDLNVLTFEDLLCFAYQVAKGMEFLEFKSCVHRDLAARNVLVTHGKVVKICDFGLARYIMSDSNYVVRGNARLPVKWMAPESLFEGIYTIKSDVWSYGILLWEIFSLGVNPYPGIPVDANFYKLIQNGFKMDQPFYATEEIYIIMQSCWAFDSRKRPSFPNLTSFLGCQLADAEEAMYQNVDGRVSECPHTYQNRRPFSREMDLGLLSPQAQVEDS

[6] = target: Vascular endothelial growth factor receptor 3 (Homo sapiens) (UniProt P35916); details: at 0.1 µM
Vascular endothelial growth factor receptor 3 (Homo sapiens), sequence (P35916 whole entry): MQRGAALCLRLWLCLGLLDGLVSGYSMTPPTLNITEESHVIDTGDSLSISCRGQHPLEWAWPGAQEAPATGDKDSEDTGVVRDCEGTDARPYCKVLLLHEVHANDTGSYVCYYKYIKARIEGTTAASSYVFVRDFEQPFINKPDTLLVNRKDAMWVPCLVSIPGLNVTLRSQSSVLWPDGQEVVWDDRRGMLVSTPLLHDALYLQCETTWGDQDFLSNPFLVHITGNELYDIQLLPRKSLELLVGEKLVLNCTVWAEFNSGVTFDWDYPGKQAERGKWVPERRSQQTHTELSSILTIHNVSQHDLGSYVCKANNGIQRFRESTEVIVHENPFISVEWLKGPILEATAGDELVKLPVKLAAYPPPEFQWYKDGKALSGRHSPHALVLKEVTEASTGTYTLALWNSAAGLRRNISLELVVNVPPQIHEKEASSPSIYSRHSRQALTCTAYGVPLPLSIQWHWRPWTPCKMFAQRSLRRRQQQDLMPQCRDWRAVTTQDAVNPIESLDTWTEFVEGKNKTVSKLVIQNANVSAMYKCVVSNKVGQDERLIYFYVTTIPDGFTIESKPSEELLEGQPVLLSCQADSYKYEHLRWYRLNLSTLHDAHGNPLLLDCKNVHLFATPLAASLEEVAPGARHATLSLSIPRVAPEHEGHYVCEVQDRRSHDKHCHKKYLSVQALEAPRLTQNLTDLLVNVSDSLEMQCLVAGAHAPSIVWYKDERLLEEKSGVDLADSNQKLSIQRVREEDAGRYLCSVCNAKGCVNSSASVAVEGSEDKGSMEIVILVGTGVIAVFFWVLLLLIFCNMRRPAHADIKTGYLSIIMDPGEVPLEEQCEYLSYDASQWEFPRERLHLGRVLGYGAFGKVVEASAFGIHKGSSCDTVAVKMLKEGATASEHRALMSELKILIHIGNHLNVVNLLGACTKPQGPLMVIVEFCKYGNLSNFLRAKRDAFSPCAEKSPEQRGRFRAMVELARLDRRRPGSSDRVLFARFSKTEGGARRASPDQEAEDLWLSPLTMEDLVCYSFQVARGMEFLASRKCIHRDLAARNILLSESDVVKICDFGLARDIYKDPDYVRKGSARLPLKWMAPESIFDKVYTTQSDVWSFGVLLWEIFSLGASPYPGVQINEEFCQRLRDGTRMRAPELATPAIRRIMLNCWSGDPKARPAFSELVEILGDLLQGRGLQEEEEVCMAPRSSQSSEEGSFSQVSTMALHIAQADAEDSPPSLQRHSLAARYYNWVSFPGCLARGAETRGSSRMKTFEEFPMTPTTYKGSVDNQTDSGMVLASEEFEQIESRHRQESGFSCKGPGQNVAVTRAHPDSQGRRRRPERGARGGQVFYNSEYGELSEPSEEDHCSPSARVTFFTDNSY

[7] = target: Vascular endothelial growth factor receptor 3 (Homo sapiens) (UniProt P35916); details: at 1 µM
[8] = target: Macrophage colony-stimulating factor 1 receptor (Homo sapiens) (UniProt P07333); details: at 0.1 µM
Macrophage colony-stimulating factor 1 receptor (Homo sapiens), sequence (P07333 whole entry): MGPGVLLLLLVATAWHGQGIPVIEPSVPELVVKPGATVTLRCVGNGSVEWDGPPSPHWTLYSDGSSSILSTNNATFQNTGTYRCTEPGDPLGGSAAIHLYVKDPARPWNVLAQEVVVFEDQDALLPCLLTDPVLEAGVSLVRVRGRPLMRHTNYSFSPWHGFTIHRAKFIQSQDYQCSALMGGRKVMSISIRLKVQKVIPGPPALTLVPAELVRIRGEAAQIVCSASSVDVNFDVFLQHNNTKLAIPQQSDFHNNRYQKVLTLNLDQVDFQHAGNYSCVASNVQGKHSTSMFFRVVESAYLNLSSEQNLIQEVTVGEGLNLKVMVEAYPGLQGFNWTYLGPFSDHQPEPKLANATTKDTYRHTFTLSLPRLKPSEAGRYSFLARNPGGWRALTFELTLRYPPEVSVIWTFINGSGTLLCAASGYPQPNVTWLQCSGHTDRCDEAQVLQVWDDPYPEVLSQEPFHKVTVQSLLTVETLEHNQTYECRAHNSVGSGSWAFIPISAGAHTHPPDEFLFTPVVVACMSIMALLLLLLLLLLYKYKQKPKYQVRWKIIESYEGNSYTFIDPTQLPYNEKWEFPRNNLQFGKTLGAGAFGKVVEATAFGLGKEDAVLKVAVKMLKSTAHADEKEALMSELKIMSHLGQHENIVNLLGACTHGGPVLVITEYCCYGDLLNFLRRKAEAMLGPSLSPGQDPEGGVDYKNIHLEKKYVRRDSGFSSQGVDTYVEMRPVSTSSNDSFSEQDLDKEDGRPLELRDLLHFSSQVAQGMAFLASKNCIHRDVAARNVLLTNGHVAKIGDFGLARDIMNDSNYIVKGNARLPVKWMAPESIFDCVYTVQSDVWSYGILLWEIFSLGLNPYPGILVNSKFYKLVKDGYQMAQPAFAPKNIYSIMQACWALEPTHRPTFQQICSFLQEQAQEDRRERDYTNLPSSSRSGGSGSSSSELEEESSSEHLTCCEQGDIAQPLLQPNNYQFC

[9] = target: Macrophage colony-stimulating factor 1 receptor (Homo sapiens) (UniProt P07333); details: at 1 µM
[10] = target: Tyrosine-protein kinase Fyn (Homo sapiens) (UniProt P06241); details: at 0.1 µM
Tyrosine-protein kinase Fyn (Homo sapiens), sequence (P06241 2-537 limits assumed): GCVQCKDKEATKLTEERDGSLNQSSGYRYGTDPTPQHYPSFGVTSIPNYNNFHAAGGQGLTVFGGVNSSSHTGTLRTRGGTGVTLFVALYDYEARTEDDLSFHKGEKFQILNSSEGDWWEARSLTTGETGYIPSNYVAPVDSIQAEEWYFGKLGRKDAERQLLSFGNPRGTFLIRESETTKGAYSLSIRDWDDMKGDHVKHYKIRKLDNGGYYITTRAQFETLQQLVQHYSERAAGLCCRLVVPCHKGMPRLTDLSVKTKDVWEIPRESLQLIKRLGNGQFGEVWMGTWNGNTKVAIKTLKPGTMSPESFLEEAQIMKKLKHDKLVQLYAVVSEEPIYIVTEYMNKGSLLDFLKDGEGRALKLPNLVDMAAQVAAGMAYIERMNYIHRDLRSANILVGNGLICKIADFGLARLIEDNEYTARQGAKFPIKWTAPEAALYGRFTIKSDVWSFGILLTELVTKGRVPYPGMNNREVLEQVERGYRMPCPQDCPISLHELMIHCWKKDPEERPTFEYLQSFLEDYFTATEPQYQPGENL

SMILES | inhibition [1] | inhibition [2] | inhibition [3] | inhibition [4] | inhibition [5] | inhibition [6] | inhibition [7] | inhibition [8] | inhibition [9] | inhibition [10]
O=C1Nc2ccc(C(=O)c3ccco3)cc2C1=Cc1cc(Cl)c(O)c(Cl)c1 | 5.76% | 9.81% | 43.2% | 10.9% | 29.9% | 6.18% | 12.3% | 26.3% | 74% | 3.62%
COc1cc2ncn(-c3cc(OCc4ccccc4C(F)(F)F)c(C(N)=O)s3)c2cc1OC | 58.7% | 93.4% | 96.3% | 7.82% | 14.5% | 6.89% | 53.1% |  |  | -0.99%
Cc1ccc(NC(=O)c2ccnc(N3CCCC3)c2)cc1-c1ccc(C(=O)NCC2CC2)cc1 | 6.52% | 3.7% | 4.57% | 15.4% | 1.51% | -7.96% |  | 1.57% | 2.74% | -2.42%
CN(C)c1cc2c(Nc3ccc4nc(Cc5ccccc5)[nH]c4c3)ncnc2cn1 | 10.6% | 6.15% | 6.34% | 13.2% | -1.97% | 7.56% | 11.3% | 4.7% | 15.4% | 4.62%
CC1=C(C(=O)Nc2ccc3[nH]ncc3c2)C(c2ccc(F)cc2)NC(=O)N1 (configuration not stated) | 3.09% | 2.01% | 1.91% | 3.79% | -1.48% | 18.2% | 15.4% | 1.12% | 0.9% | 1.72%
COc1ccc(-c2nn3ncccc3c2-c2ccnc(Nc3ccc(Cl)c(C(F)(F)F)c3)n2)cc1 | 6.74% | 0.21% | 3.01% | 5.35% | -6.5% | -0.61% | 3.27% | -1.71% | 5.03% | 3.8%
Cc1nnc(-c2ccc(C)c(-c3ccc(C(=O)Nc4cccc(C#N)c4)cc3)c2)o1 | 6.96% | 2.65% | 1.18% | 3.88% | 1.89% | -1.08% | 1.02% | -0.4% | 0.77% | 3.8%
CC(C)=Cc1cccc2c1/C(=N/Nc1ccc(S(N)(=O)=O)cc1)C(=O)N2 | 1.52% | -0.43% | 0.59% | 11.7% | 66.6% | 4.82% | 46.6% | 41.8% | 86.8% | 4.49%
CCCN1CCC=C(c2ccc(Nc3nc(Nc4ccccc4C(N)=O)c4cc[nH]c4n3)c(C)c2)C1 | 7.97% | 13.9% | 53.6% | 70.8% | 20.8% | 9% | 26.6% | 27.4% | 63.1% | 4.83%
COc1cc2ncn(-c3cc(O[C@@H](C)c4ccccc4Cl)c(C(N)=O)s3)c2cc1OC | 38.4% |  |  | 6.36% | 3.92% | 19.7% | 67.6% | 1.84% | 9.87% | 3.53%
COc1cc2ncn(-c3cc(O[C@H](C)c4ccccc4Cl)c(C(N)=O)s3)c2cc1OC | 91.6% |  |  | 9.01% | 39.6% | 31.8% | 81.3% | 8.07% | 41.9% | 2%
Cc1ccc(C(=O)NC2CCCCC2)cc1-c1ccc(C(=O)NCC2CC2)cc1 | -4.93% | 3% | 2.23% | 2.82% | -1.53% | 3.84% | 5.49% | -0.58% | 5.17% | -0.84%
Fc1cccc(COc2ccc(Nc3ncnc4sc(-c5cccs5)cc34)cc2Cl)c1 | 2.21% | 1.64% | 2.97% | 2.43% | 4.36% | 3.77% | 3.65% | 0.1% | 11.2% | 1.11%
COC(=O)Nc1nc2cc(Oc3ccc(NC(=O)Nc4cccc(C(=O)O)c4)cc3)ccc2[nH]1 | 1.76% | 0.16% | 0.8% | 1.59% | 4.78% |  | -5.74% | 3.75% | 8.4% | -5.06%
